Test [1] relates to Plasmodium falciparum Sir2 (PF13_0152, Sir2A). Put plainly: pfSir2 binders on small-molecule microarrays, primary screen, biochemical, small-molecule microarray, 635 nm fluorescence (AID 1098).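 Further: score merges spot fluorescence intensity with its signal-to-noise ratio.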 Particulars: small-molecule microarray binding, fluorescence 635 nm; higher = more signal.
The nature of test [2]: small-molecule microarray binders of probe aDKK1, primary screen, biochemical, biotinylated probe, 635/667 nm fluorescence (AID 1099).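 Further: score merges 667nm spot fluorescence with signal to noise across triplicate slides; reference of the scale not given here.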 The note with it: higher = more signal.
Test [3] in a line: small-molecule microarray binders of probe aCHRDL2, primary screen, biochemical, biotinylated probe, 635/667 nm fluorescence (AID 1100). Particulars: higher = more signal.
Test [4] can be described thus: splicing luciferase reporter signal modulators, primary screen, spliceosome inhibition project, cell-based, HEK293, splice +/- reporter (AID 1101).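 Further: HEK293 cells carrying a splicing-competent luciferase reporter gene; test concentration not given here.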 The note with it: luminescence, 24 h, higher = more signal, called active from +8 up or from −8 down.
Test [5] deals with Fibroblast growth factor 10 (Homo sapiens) (UniProt O15520). As to the kind of experiment: FGF10 binders on small-molecule microarrays, primary screen, biochemical, small-molecule microarray, 635 nm fluorescence (AID 1102). Particulars: FGF10 binding, fluorescence 635 nm, higher = more signal.
Sequence of Fibroblast growth factor 10 (Homo sapiens) (O15520 whole entry, looked up): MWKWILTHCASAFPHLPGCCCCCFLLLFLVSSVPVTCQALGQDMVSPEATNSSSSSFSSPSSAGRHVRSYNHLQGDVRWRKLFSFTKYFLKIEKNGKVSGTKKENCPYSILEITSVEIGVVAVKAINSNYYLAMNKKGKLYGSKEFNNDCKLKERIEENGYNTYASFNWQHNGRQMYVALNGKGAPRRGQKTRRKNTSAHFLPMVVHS
The test system of test [6] is glycogen synthase kinase-3 (GSK3A per assay name; protocol says GSK3B). Put plainly: GSK3 binders on small-molecule microarrays, primary screen, biochemical, small-molecule microarray, 635 nm fluorescence, GSK3A (AID 1103). Further: the record names both GSK3A and GSK3B. The note with it: small-molecule microarray binding, fluorescence 635 nm; higher = more signal.
In test [7] the target is Epidermal growth factor receptor (Homo sapiens) (UniProt P00533). Put plainly: EGFR binders on small-molecule microarrays, primary screen, biochemical, small-molecule microarray, 635 nm fluorescence (AID 1104).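 Further: score merges 667 nm emission intensity with spot signal to noise over triplicate slides.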 Particulars: EGFR binding, higher = more signal.
Sequence of Epidermal growth factor receptor (Homo sapiens) (P00533 whole entry, looked up): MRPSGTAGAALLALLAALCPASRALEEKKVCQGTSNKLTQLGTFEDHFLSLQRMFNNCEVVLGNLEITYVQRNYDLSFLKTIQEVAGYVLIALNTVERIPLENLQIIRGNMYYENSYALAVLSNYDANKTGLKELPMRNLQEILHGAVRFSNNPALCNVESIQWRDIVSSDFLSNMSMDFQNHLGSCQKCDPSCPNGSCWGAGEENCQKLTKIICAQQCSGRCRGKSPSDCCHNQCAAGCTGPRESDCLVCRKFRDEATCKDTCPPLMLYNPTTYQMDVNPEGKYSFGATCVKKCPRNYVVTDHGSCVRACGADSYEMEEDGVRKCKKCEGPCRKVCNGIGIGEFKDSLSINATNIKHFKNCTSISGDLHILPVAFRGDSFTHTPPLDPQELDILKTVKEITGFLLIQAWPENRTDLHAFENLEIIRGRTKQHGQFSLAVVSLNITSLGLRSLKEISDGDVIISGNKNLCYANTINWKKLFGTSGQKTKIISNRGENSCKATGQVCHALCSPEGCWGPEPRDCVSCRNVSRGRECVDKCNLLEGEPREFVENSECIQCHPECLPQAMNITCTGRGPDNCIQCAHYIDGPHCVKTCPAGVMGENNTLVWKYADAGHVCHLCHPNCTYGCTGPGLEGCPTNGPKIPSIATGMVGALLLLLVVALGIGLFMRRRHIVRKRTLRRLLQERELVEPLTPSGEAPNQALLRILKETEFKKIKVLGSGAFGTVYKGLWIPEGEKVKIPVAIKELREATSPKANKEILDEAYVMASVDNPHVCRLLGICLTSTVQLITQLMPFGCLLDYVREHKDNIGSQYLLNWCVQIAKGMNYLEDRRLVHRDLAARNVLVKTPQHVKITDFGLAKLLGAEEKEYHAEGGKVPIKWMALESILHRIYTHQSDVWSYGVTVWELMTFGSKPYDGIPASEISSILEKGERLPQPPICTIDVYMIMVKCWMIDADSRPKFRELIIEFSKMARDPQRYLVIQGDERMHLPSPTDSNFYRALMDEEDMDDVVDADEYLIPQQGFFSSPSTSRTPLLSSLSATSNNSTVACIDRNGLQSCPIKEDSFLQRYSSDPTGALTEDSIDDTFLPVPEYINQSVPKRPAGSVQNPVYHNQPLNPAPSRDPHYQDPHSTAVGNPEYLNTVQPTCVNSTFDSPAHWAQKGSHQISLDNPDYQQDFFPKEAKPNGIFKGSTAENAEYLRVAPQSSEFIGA
Test [8] deals with Follistatin-related protein 3 (Homo sapiens) (UniProt O95633). As to the kind of experiment: FSTL3 binders on small-molecule microarrays, primary screen, biochemical, small-molecule microarray, 635 nm fluorescence (AID 1105).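 Further: score merges emission near 667 nm and signal to noise per printed spot across three slides.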 Particulars: FSTL3 binding, higher = more signal.
Sequence of Follistatin-related protein 3 (Homo sapiens) (O95633 whole entry, looked up): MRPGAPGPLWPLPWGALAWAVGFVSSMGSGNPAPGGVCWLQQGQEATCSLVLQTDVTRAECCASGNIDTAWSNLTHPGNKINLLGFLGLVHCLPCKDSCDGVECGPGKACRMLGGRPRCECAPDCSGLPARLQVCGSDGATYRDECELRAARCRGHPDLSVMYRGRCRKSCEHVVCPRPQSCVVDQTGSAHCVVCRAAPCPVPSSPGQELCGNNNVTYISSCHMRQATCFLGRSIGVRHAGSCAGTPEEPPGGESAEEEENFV
Test [9] has as its target Dickkopf-related protein 1 (Homo sapiens) (UniProt O94907). As to the kind of experiment: DKK1 binders on small-molecule microarrays, primary screen, biochemical, small-molecule microarray, 635 nm fluorescence scan (AID 1106).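 Further: score merges emission near 667 nm with signal to noise over three replicate slides.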 The note with it: DKK1 binding, higher = more signal.
The subject of test [10] is Inhibin beta A chain (activin A). As to the kind of experiment: INHBA (activin A) binders on microarrays, primary screen, biochemical, small-molecule microarray, 635 nm fluorescence scan (AID 1107).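 Further: mouse activin A protein probed at 4.33 µg/mL on printed slides; score merges bound-protein fluorescence near 667 nm with spot signal-to-noise.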 Particulars: small-molecule microarray binding, higher = more signal.

Calls of active or inactive are those of the source.

Drawing on PubChem BioAssay, this text covers composite z-score and z-score for 15 molecules.

Sequence of Dickkopf-related protein 1 (Homo sapiens) (O94907 whole entry, looked up): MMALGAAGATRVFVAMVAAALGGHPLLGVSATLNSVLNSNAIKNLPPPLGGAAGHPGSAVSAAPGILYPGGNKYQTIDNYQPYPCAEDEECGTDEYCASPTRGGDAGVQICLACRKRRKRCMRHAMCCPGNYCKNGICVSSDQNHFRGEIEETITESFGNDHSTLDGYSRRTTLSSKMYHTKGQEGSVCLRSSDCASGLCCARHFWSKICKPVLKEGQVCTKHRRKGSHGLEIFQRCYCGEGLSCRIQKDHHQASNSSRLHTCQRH

Take `COCCOC(=O)N1C(=O)[C@@]2(c3cc(C#CC4(O)CCCCCC4)ccc31)[C@H](c1ccc(O)cc1)N1[C@H](c3ccccc3)[C@H](c3ccccc3)OC(=O)[C@H]1[C@@H]2C(=O)N1CCN(c2ncccn2)CC1`: the composite z-score in test [1] came out at 0.952; in test [2] it was 0.0005; in test [3], 0.426; in test [5], 0.425; in test [6] it was 0.788; in [7], 0.149. Further, the results for the composite z-score in test [8], in test [9] and in [10] were 0.476, 0.063 and -0.275, respectively. In test [4], the z-score is 0.325 (inactive).

For the molecule `N#Cc1ccc(NN2C(C(O)c3ccc(Br)cc3)C=CC3C(=O)N(c4ccccc4)C(=O)C32)cc1` (stereo not given), the composite z-score amounted to 1.17 in test [1]; 0.96 in test [2]; 0.905 in test [3]; 0.65 in test [5]; 0.648 in test [6]; 0.297 in [7]. In addition, the composite z-score in [8] was 0.743; in [9], 0.316; in test [10], -0.374. Further, the z-score in test [4] was -0.699 (inactive).

On to `CCCCCC1=C2CNC(C)(C(=O)OC)C=C2C(C)C1=O` (stereo not given), for which the composite z-score in [1] is -0.0215; in test [2], 0.827; in test [3] it was 0.865; in test [5], 0.0992; in test [6] it was -1.1; in [7], -0.476. The composite z-score in test [8] is -0.713; in [9], -0.52; in test [10] it was 1.16. For the same molecule, in [4], the z-score is 1.23 (inactive).

As to `O=C(C1N=C(c2ccc(OCCCO)cc2)N(c2ccccc2)O1)N1CCCCC1` (stereo not given), the composite z-score in test [1] is 0.984; in [2] it was 0.88; in [3], 0.0556; in [5], 0.648; in test [6], 1.22; in test [7], -0.0036. Besides, the values for the composite z-score in test [8], in test [9] and in test [10] were 0.181, 0.291 and 0.088, respectively. The z-score in test [4] is -0.577 (inactive).

For the molecule `COC(=O)[C@@H]1N=C(c2ccc(OCCCO)cc2)O[C@@H]1C`, the composite z-score in test [1] is -0.0756; in test [2], 0.017; in test [3], 0.795; in [5], 0.965; in test [6], 0.16; in test [7], -0.55. For the same molecule, the composite z-score in [8] was -0.0372; in test [9], 0.0375; in test [10] it was -0.004. For the same molecule, in test [4], the z-score was 0.04 (inactive).

Take `CS(=O)(=O)CCOC(=O)C1=CC(CCCO)=CC(c2ccc(CN3CCCC3)cc2)N(Cc2sc3ccccc3c2Cl)C=C1C(=O)OCCS(C)(=O)=O` (stereo not given): the composite z-score in test [1] is 1.37; in test [2], 0.518; in [3], -0.0725; in test [5] it was 1.34; in test [6], 1.33; in test [7], 0.558. In addition, the composite z-score in test [8] stood at 1; in test [9], 0.858; in [10], 1.34. Also, in [4], the z-score was 0.576 (inactive).

Turning to `CC(C)C(CO)N1C(=O)[C@@H]2[C@H]3C(=O)OCC=C[C@H]3OC23C=CCN(c2ccc(Cl)cc2)C(=O)[C@@H]13` (stereo not given in full), the composite z-score was -1.14 in [1]; -0.0517 in test [2]; -0.0455 in test [3]; -0.739 in [5]; -0.889 in test [6]; -0.627 in [7]. Besides, the composite z-score in test [8] is -0.93; in test [9] it was -0.865; in test [10], 0.653. The z-score in test [4] was 0.121 (inactive).

Regarding `Cc1ccc(F)cc1S(=O)(=O)N[C@@H]1CCN(Cc2ccc(Br)cc2)C1`, the composite z-score is 0.0002 in test [1]; -0.16 in test [2]; -0.418 in test [3]; 0.69 in test [5]; -0.751 in test [6]; 0.529 in test [7]. The composite z-score in test [8] is 0.752; in test [9], 0.677; in test [10] it was 0.359. Moreover, in test [4], the z-score is -1.12 (inactive).

On to `CC(C)NC(=O)[C@@]1(C)c2ccccc2C(=O)N(Cc2ccc(OC(F)(F)F)cc2)[C@H]1c1ccc(CO)cc1`, for which the composite z-score is 1.43 in [1]; -0.0863 in [2]; 0.77 in test [3]; -0.962 in test [5]; -0.85 in test [6]; -1.43 in [7]. Also, the composite z-score is -1.19 in [8], -1.25 in [9] and -1.03 in [10]. The z-score in [4] was -1.08 (inactive).

As for `CC1CC/C=C\[C@H]2OC34C=CCN(c5ccc(Cl)cc5)C(=O)[C@H]3N(C(C)CO)C(=O)[C@]4(C)C2C(=O)O1` (stereo not given in full), the composite z-score in test [1] is 0.365; in test [2], -0.132; in [3] it was 0.158; in test [5], -0.39; in test [6] it was -0.793; in [7], -0.955. The composite z-score in [8] was -1.43; in [9] it was -0.945; in test [10] it was 0.896. In addition, the z-score in [4] was -0.718 (inactive).

In the case of `CCOC(=O)C1=CC[C@@H](c2ccccc2F)N(S(=O)(=O)c2ccc(C)cc2)[C@H]1c1ccccc1`, the composite z-score is 0.441 in test [1]; 0.128 in [2]; -0.106 in [3]; 0.801 in test [5]; 1.16 in test [6]; 0.486 in test [7]. Also, the composite z-score turned out to be 0.766 in test [8], 0.253 in test [9] and 0.713 in [10]. Further, the z-score in test [4] was -1.12 (inactive).

Take `Oc1ccc2cc[n+](Cc3cc4c(cc3Br)OCO4)cc2c1`: the composite z-score in test [1] is -1.19; in test [2] it was 0.144; in test [3] it was 0.452; in test [5], -0.633; in test [6] it was -1.16; in test [7], -0.243. Also, the figures for the composite z-score in [8], in test [9] and in test [10] were -0.456, -0.14 and 0.398, respectively. The z-score in test [4] was -0.95 (inactive).

For `OCCCC1=CC(c2ccc(CN3CCCC3)cc2)N(Cc2cc3c(cc2Br)OCO3)CC1` (stereo not given), the composite z-score in [1] was found to be 0.216; in test [2], 0.0738; in [3], 0.732; in [5] it was 0.477; in test [6], 0.328; in test [7], 0.259. For the same molecule, the composite z-score in [8] worked out at 0.809; in test [9], 1.14; in test [10] it was 1.57. For the same molecule, the z-score in [4] was 0.361 (inactive).

`COc1ccc(CCNC(=O)[C@@]2(Sc3ccc(C)cc3)CC(=O)N(Cc3ccccc3C(F)(F)F)[C@@H]2c2ccc(CO)cc2I)cc1`: the composite z-score in [1] is 1.09; in test [2], -0.0552; in test [3], 1.08; in [5], -1.06; in test [6] it was -0.404; in test [7], -1.24. The composite z-score was -1.64 in [8], -1.14 in test [9] and 0.67 in test [10]. Besides, in test [4], the z-score was -1.14 (inactive).

For `[N-]=[N+]=Nc1ccccc1[C@@H]1OC(c2ccc(OCCCO)cc2)=N[C@]1(Cc1ccccc1)C(=O)O`, the composite z-score in test [1] was 0.77; in [2], 0.973; in [3], 0.0948; in test [5], 0.747; in test [6], 0.655; in test [7], -0.129. Also, the composite z-score is 0.455 in test [8], -0.347 in test [9] and 1.2 in test [10]. Further, the z-score in [4] was -0.689 (inactive).
